High-throughput results (PubChem)
Most compounds without a hit are left out; they make up all but 7.4% or so of the library.
ELG1 genotoxic: inducers of genotoxicity in HEK293T ELG1-luciferase cells; HEK293T ELG1-luciferase reporter, luminescence, 16 h; Potency, µM (top dose mostly 46 µM), actives largely listed as activators; hit rate 1.3% among 330,000; AID 504466; note: nearly all actives have a fitted effect of over 60% in size
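16 hr compound incubation (37 °C, 5% CO2) of HEK293T cells carrying luciferase-tagged ELG1; luciferase then measured by ONE-Glo luminescence after 30 min at RT.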
Rab9 prom act: activators of Rab9 promoter. Huh7 Rab9 promoter-luciferase reporter, luminescence, 24 h. Potency, µM (highest dose often 9.22 µM), usual class: activators. hit rate 2.8% among 320,000. AID 485297; note: nearly all actives have a fitted effect of over 60% in size
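Using Huh7 cells stably transfected with Rab9 promoter–luciferase, compounds were incubated 24 h at 37 °C, 5% CO2; luciferase luminescence was read 10 min after reagent addition.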
NPC1 prom act: activates the NPC1 promoter; Huh7 NPC1 promoter luciferase reporter, 24 h; Potency, µM (series often up to 9.22 µM), actives largely listed as activators; hit rate 2.4% among 320,000; note: nearly all actives have a fitted effect of over 60% in size
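Stably transfected Huh7 (NPC1 promoter→luciferase), 1500 cells/well in Opti-MEM + 10% FBS, 2 h settle, then compound 24 h at 37 °C. Luminescence after 10 min with Amplite reagent.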
FLuc modulator: inhibits or activates purified firefly luciferase, miR-21 counter-screen | P08659 | purified FLuc, Km substrates, luminescence inhibition | Potency, µM (doses to about 57.5 µM), hits mostly inhibitors | hit rate 6.9% among 360,000 | AID 588342; note: nearly all actives have a fitted effect of over 55% in size
Target sequence (P08659 whole entry, looked up): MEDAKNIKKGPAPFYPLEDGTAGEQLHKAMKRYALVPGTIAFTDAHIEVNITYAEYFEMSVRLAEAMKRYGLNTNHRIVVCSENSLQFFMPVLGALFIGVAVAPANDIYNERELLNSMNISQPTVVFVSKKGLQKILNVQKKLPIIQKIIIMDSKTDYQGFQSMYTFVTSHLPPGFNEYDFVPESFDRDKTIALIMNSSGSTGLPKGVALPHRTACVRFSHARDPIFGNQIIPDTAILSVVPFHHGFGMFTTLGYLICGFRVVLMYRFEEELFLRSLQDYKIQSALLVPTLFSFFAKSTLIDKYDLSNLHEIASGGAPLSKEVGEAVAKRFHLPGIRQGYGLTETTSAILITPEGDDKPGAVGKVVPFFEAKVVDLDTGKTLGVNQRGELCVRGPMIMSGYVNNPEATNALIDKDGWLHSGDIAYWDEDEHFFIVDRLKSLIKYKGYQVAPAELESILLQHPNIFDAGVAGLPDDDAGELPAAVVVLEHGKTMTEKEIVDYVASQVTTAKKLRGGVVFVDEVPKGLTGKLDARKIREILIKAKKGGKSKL
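Purified P. pyralis luciferase, 10 nM final, with Km-level 10 uM D-luciferin and 10 uM ATP in 50 mM Tris acetate pH 7.5, 10 mM Mg acetate, 0.01% Tween-20, 0.05% BSA; 6-point qHTS titration about 60 µM downward; luminescence read.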
KinaseGlo FLuc: Kinase-Glo luciferase inhibition (counter-screen); Q27757; Kinase-Glo luciferase, ATP luminescence, 8 min; Potency, µM (highest dose often 38.3 µM), hits mostly inhibitors; hit rate 0.28% among 200,000; AID 1379; note: nearly all actives have a fitted effect of over 60% in size
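Compound is pinned into ATP-containing buffer (10 uM ATP, imidazole pH 7.2, 7 mM MgCl2). Kinase-Glo luciferase reagent is then added. Light output is recorded following an 8-min room-temperature incubation.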
SMN2 splice up: SMN2 splice variant enhancement. hit rate 2.8% among 210,000. AID 1458. HEK293 SMN2-luciferase splicing reporter, luminescence, 30-36 h. Potency, µM (doses to about 46.1 µM), most hits filed as activators; note: nearly all actives have a fitted effect of over 55% in size
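HEK293 cells carry an SMN2 […]–luciferase reporter in which exon 7 inclusion puts luciferase in frame. Cells were plated 10-12 h before compound addition, then incubated 30-36 h at 37C. ONE-Glo luminescence was read; sodium butyrate at 4.5 mM final served as control.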
Hits are given with their value; [ ] = dose if it differs, or a comment. Calls come from the whole dose curve; as a rule, active = well fitted curve in the direction sought with a large enough effect; inconclusive = small, poorly fitted or top-dose-only effect, or another doubt; inactive = no such curve, though single readings can be large; an effect the other way counts as inactive or inconclusive.

How did O=C(NC(=S)Nc1c(F)cc(F)cc1Br)c1ccc2c(c1)OCCO2 do in these assays?
ELG1 genotoxic: inactive; Rab9 prom act: inactive; NPC1 prom act: inactive; FLuc modulator: inactive; KinaseGlo FLuc: inactive; SMN2 splice up: inactive

How did CCOC(=O)C(=O)Nc1ccc(OCc2ccccc2)cc1 do in these assays?
ELG1 genotoxic: inactive; Rab9 prom act: inactive; NPC1 prom act: inactive; FLuc modulator: inconclusive; KinaseGlo FLuc: inactive

What do the screens show for `COc1ccc(NC(=O)c2ccccc2NC(=O)CSc2ccccc2)cc1`?
ELG1 genotoxic: inactive; Rab9 prom act: inconclusive; NPC1 prom act: inconclusive; FLuc modulator: inactive

How did Cc1cc(C)cc(OCC(=O)NC2=NCCS2)c1 do in these assays?
ELG1 genotoxic: inactive; Rab9 prom act: inactive; NPC1 prom act: inactive; FLuc modulator: inactive; KinaseGlo FLuc: inactive; SMN2 splice up: inconclusive

Results for CC(C)c1nnc(NC(=O)c2sc3ccccc3c2Cl)s1 ?
ELG1 genotoxic: inactive; Rab9 prom act: inconclusive; NPC1 prom act: 3.2µM; FLuc modulator: 4.8µM; KinaseGlo FLuc: inactive; SMN2 splice up: inconclusive

Results for Cc1cccc(NC(=O)c2ccc3c(c2)OCCO3)c1C ?
ELG1 genotoxic: inconclusive; Rab9 prom act: 3.2µM; NPC1 prom act: inactive; FLuc modulator: 15µM

How did Cc1ccc2nc(Nc3ccc(Br)cc3)nc(-c3ccccc3)c2c1 do in these assays?
FLuc modulator: inactive; SMN2 splice up: inactive

Results for Nc1c(Cl)ncnc1N/N=C/c1cccc(O)c1 ?
ELG1 genotoxic: inactive; Rab9 prom act: inactive; NPC1 prom act: inactive; FLuc modulator: 17µM

How did COc1cc(/C=C/C(=O)c2ccc3c(c2)OCCO3)cc(Br)c1OCC(=O)N(C)C do in these assays?
ELG1 genotoxic: inactive; Rab9 prom act: inactive; NPC1 prom act: inactive; FLuc modulator: 12µM

Results for O=C(C[n+]1cn(C(F)F)c2ccccc21)c1ccc(OC(F)F)cc1 ?
ELG1 genotoxic: 16.4µM; Rab9 prom act: inconclusive; NPC1 prom act: inconclusive; FLuc modulator: inconclusive; KinaseGlo FLuc: inactive; SMN2 splice up: inconclusive

How did Cc1cccc(OCC(=O)NCCCNC(=O)c2ccncc2)c1 do in these assays?
ELG1 genotoxic: inactive; Rab9 prom act: inactive; NPC1 prom act: inactive; FLuc modulator: inactive

How did CC1CCN(S(=O)(=O)CCNC(=O)c2ccc(F)cc2)CC1 do in these assays?
ELG1 genotoxic: inactive; Rab9 prom act: inactive; NPC1 prom act: inactive; FLuc modulator: inactive

What do the screens show for `CCCCOC(=O)Nc1nnc(C(C)C)s1`?
ELG1 genotoxic: inconclusive; Rab9 prom act: 2.24µM; NPC1 prom act: 2.82µM; FLuc modulator: inconclusive; KinaseGlo FLuc: inactive; SMN2 splice up: inconclusive

What do the screens show for `COc1ccc(C(=O)Nc2cccc(OC)c2)cc1`?
ELG1 genotoxic: 2.31µM; Rab9 prom act: 1.26µM; NPC1 prom act: 2µM; FLuc modulator: 6.75µM; KinaseGlo FLuc: 7.94µM; SMN2 splice up: 2.82µM

Results for Cc1cc(N/C=C/C(=O)c2ccc(Br)cc2)no1 ?
ELG1 genotoxic: inconclusive; Rab9 prom act: inconclusive; NPC1 prom act: inconclusive; FLuc modulator: inconclusive; KinaseGlo FLuc: inactive; SMN2 splice up: inconclusive

How did C/C(=N\NC(=O)c1ccc(CN2CCOCC2)cc1)c1ccc(NC(=O)c2ccccc2)cc1 do in these assays?
ELG1 genotoxic: inconclusive; Rab9 prom act: inconclusive; NPC1 prom act: inconclusive; FLuc modulator: inconclusive; KinaseGlo FLuc: inactive; SMN2 splice up: 11µM

What do the screens show for `Cc1ccnc(NC(=O)c2cc3cc(F)ccc3s2)c1`?
ELG1 genotoxic: inconclusive; Rab9 prom act: 1.41µM; NPC1 prom act: 2.24µM; FLuc modulator: 2.69µM

Results for CCCc1ccc(-c2ccc(F)c(N)c2)nc1 ?
ELG1 genotoxic: inconclusive; Rab9 prom act: 0.4µM; NPC1 prom act: 0.5µM; FLuc modulator: 0.3µM; KinaseGlo FLuc: inconclusive; SMN2 splice up: 0.71µM

What do the screens show for `C/C(=N\NC(=O)c1ccc2c(c1)OCO2)c1cccnc1`?
ELG1 genotoxic: inconclusive; Rab9 prom act: 3.5µM; NPC1 prom act: inconclusive; FLuc modulator: inconclusive

How did COc1ccccc1CNc1cc(-c2cccc(NS(C)(=O)=O)c2)ncn1 do in these assays?
KinaseGlo FLuc: inactive; SMN2 splice up: inactive

How did Cc1ccc(C)c(CN2C(=O)c3ccccc3S(=O)c3ccc(C(=O)N4CCN(c5ccccn5)CC4)cc32)c1 (stereo not drawn) do in these assays?
ELG1 genotoxic: inactive; Rab9 prom act: inactive; NPC1 prom act: inactive; FLuc modulator: inactive; KinaseGlo FLuc: inactive; SMN2 splice up: 4.5µM

What do the screens show for `Cc1ccc(S(=O)(=O)Cn2nnnc2C(CC(C)C)N2CCN(C)CC2)cc1` (stereo not drawn)?
ELG1 genotoxic: inactive; Rab9 prom act: inactive; NPC1 prom act: inactive; FLuc modulator: inactive; KinaseGlo FLuc: inactive

How did N/C(Cc1ccc(Cl)c(Cl)c1)=N\OC(=O)c1cccs1 do in these assays?
ELG1 genotoxic: inactive; Rab9 prom act: inactive; NPC1 prom act: inactive; FLuc modulator: inactive; KinaseGlo FLuc: inactive; SMN2 splice up: inactive

Results for COc1ccc(CC(=O)N/N=C/C=C/c2ccc3c(c2)OCO3)cc1OC ?
ELG1 genotoxic: inactive; Rab9 prom act: inactive; NPC1 prom act: inactive; FLuc modulator: inactive

Results for CC(C)n1nnnc1SCC(=O)c1ccc2c(c1)OCCO2 ?
ELG1 genotoxic: inactive; Rab9 prom act: 3.5µM; NPC1 prom act: 3.5µM; FLuc modulator: 4.8µM; KinaseGlo FLuc: inactive; SMN2 splice up: inactive

How did O=C1c2ccccc2C(=O)N1c1ncn[nH]1 do in these assays?
ELG1 genotoxic: inactive; Rab9 prom act: inactive; NPC1 prom act: inactive; FLuc modulator: inactive

What do the screens show for `O=C(N[C@H]1CC1c1ccccc1)c1ccc([N+](=O)[O-])cc1` (stereo partly drawn)?
ELG1 genotoxic: inconclusive; Rab9 prom act: 0.71µM; NPC1 prom act: 1.1µM; FLuc modulator: 5.4µM

What do the screens show for `O=C(CSC1=Nc2ccccc2C2=NC(Cc3ccccc3)C(=O)N12)Nc1ccccc1F` (stereo not drawn)?
FLuc modulator: inactive

Results for O=C(COc1ccc2ccccc2c1Br)Nc1ncn[nH]1 ?
ELG1 genotoxic: inconclusive; Rab9 prom act: inactive; NPC1 prom act: inactive; FLuc modulator: 13µM; KinaseGlo FLuc: inactive; SMN2 splice up: inactive

Results for O=C(COC(=O)c1cccs1)NC12CC3CC(CC(C3)C1)C2 ?
ELG1 genotoxic: inactive; Rab9 prom act: inactive; NPC1 prom act: inactive; FLuc modulator: 24µM; KinaseGlo FLuc: inactive; SMN2 splice up: inactive

Results for COc1ccc(C2CC(c3ccccc3)=NN2c2ccc(S(N)(=O)=O)cc2)cc1 (stereo not drawn) ?
ELG1 genotoxic: inactive; Rab9 prom act: inactive; NPC1 prom act: inactive; FLuc modulator: 9.5µM

How did CCCC(=O)Nc1cc2nn(-c3ccc(OC)cc3)nc2cc1C do in these assays?
FLuc modulator: inconclusive; SMN2 splice up: inactive
